About 79,000 compounds went through this panel and 15% of them were active in at least one assay; those are over-represented in the sample as a whole. No stated cut-off is given here; in the data, active means growth inhibition above about 70%; inactive means the rest.
Experiments:
[1] = NCI Yeast Anticancer Drug Screen. Data for the rad50 strain (AID 155);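 further: 0% = growth of vehicle-only cultures of the same strain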; conditions: S. cerevisiae rad50 strain growth inhibition; at 50.0 µM; stronger effect = higher value
Summary of the method: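 DNA repair mutant yeast, compound exposure, growth read-out; inhibition is taken relative to vehicle.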

[2] = NCI Yeast Anticancer Drug Screen. Data for the mec2-1 strain (AID 157); conditions: S. cerevisiae mec2-1 strain, at 50.0 µM, stronger effect = higher value
Summary of the method: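 Yeast mec2-1 mutant treated with compound. Readout: growth inhibition vs vehicle controls.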

[3] = NCI Yeast Anticancer Drug Screen. Data for the sgs1 mgt1 strain (AID 161);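 further: 0% = growth of cultures given vehicle only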; conditions: S. cerevisiae sgs1 mgt1 strain, at 50.0 µM, stronger effect = higher value
Summary of the method: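 Genetically altered yeast, compound exposure, growth inhibition relative to vehicle.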

[4] = NCI Yeast Anticancer Drug Screen. Data for the cln2 rad14 strain (AID 165);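 further: 0% = growth equal to vehicle treated cultures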; conditions: S. cerevisiae cln2 rad14 strain, at 50.0 µM, stronger effect = higher value
Summary of the method: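 cln2 rad14 yeast strain; compound exposure; growth inhibition read vs vehicle controls.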

[5] = NCI Yeast Anticancer Drug Screen. Data for the bub3 strain (AID 167); conditions: S. cerevisiae bub3 mutant strain, at 50.0 µM, stronger effect = higher value
Summary of the method: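 In this screen, a yeast mutant lacking normal mitotic checkpoint function is challenged with compound. Relative growth versus vehicle gives the inhibition value.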

[6] = NCI Yeast Anticancer Drug Screen. Data for the mlh1 rad18 strain (AID 175); conditions: S. cerevisiae mlh1 rad18 strain growth inhibition; at 50.0 µM; stronger effect = higher value
Summary of the method: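 Yeast w/ defined DNA-repair lesions; compound exposure; growth vs vehicle controls → % inhibition.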

Measured: growth inhibition

CCOC(=O)c1c[nH]c2ccccc2c1=O
inactive: [1] 1.65% | [2] -8.95% | [3] -0.35% | [4] -16% | [5] -7.9% | [6] 2.2%

CC1(C)C=CC(=NO)C=C1
inactive: [1] -4.65% | [2] 2.65% | [3] -5.95% | [4] 6.45% | [5] 8.4% | [6] 6.7%

NCCN(CCN)/[N+]([O-])=N/O
inactive: [1] 18.6% | [2] -0.2% | [3] 6.3% | [4] -1% | [5] 0.65% | [6] 16.9%

CC(=O)N(C)N=Nc1ccc(C(F)(F)F)cc1
inactive: [1] -7.7% | [2] -12.7% | [3] -9% | [4] -30.1% | [5] -5.8% | [6] -4.5%

CCOC(=O)/C(C)=C1\N=C(c2ccccc2)OC(=NC2CCCCC2)N1C1CCCCC1
inactive: [1] 9.95% | [2] -4.8% | [3] 0.3% | [4] 17.9% | [5] -4.55% | [6] 8.1%

NS(=O)(=O)c1ccc(NC(=O)c2cccc3c(=O)c4ccccc4[nH]c23)cc1
inactive: [1] -2.55% | [2] -1.95% | [3] -13.2% | [4] 14.8% | [5] -6% | [6] -14.1%

COc1ccc(C2=C(N)c3c(Cl)cccc3C2=O)cc1
inactive: [1] 6.35% | [2] 3.4% | [3] 30.2% | [4] 14.8% | [5] 21.5% | [6] -58.2%

N#C/C(=C\c1ccc2[nH]ccc2c1)C(=O)NCCCCNC(=O)/C(C#N)=C/c1ccc2[nH]ccc2c1
inactive: [1] 5.35% | [2] 23.2% | [3] 10.4% | [4] -21.4% | [5] 9.65% | [6] 5.7%

O=C1CN(N2C(=O)CSC2C23CC4CC(CC(C4)C2)C3)C(=O)CN1c1ccccc1 (stereo not given)
inactive: [1] 7.2% | [2] 2.1% | [3] 13% | [4] 24.8% | [5] -2.6% | [6] 12.8%

CN(C)c1ccc(N2C(=S)SC(=Nc3ccccc3)C2=Nc2ccccc2)cc1
inactive: [1] -6% | [2] -13.6% | [3] -10.8% | [4] 7.05% | [5] -1.5% | [6] 3.45%

c1ccc(C(c2cccc3c2ccc2ccccc23)C(c2ccccc2)c2cccc3c2ccc2ccccc23)cc1 (stereo not given)
inactive: [1] 4.75% | [2] -9.6% | [3] -33.3% | [4] -19.6% | [5] -22.4% | [6] -12.7%

Cc1ccc(S(=O)(=O)ON/N=c2\ccn(C)c3ccccc23)cc1
inactive: [1] 38.1% | [2] 12.6% | [3] 19.1% | [4] -4.85% | [5] 8.05% | [6] 16.6%

C/C(=N/NC(=O)c1ccncc1)C(F)(F)F
inactive: [1] -29.8% | [2] 5.75% | [3] -25.9% | [4] -6.85% | [5] 14% | [6] 7.85%

NC(=S)NCCN1CCOCC1
inactive: [1] -8.85% | [2] -5.95% | [3] -1.9% | [4] -15.7% | [5] 2.25% | [6] 10%

CCc1cccc(C(C)(C)C)c1NC(=S)NC=C(C#N)C#N
inactive: [1] 27.9% | [2] -11.6% | [3] 36.8% | [4] 26.8% | [5] 17.6% | [6] 45.8%

Cn1c(=O)c(C(=O)NC(=O)OCc2ccccc2)cn(CCSCCOC(=O)NCCCCCCNC(=O)OCCSCCn2cc(C(=O)NC(=O)OCc3ccccc3)c(=O)n(C)c2=O)c1=O
inactive: [1] -3.1% | [2] -21.1% | [3] -6.35% | [4] -0.95% | [5] -5.15% | [6] -16.5%

Cc1cc(=O)[nH]c(NN)n1
inactive: [1] 1% | [2] -1.85% | [3] -1.85% | [4] 23.1% | [5] 21.9% | [6] 2.15%

Cc1c2oc3c(C)ccc(C(=O)NCCN4CCOCC4)c3nc-2c(C(=O)NCCN2CCOCC2)c(N)c1=O
inactive: [1] -8.1% | [2] 29.6% | [3] 37.5% | [4] -26.5% | [5] 38.9% | [6] 15.8%

CCOC(=O)Nc1nc2c(s1)c([N+](=O)[O-])cn2C
inactive: [1] 11.6% | [2] 7% | [3] 17.1% | [4] 2.45% | [5] 4.6% | [6] 20.6%

O=C(NCCNCCNC(=O)C(F)(F)F)C(F)(F)F
inactive: [1] -9.75% | [2] -16.9% | [3] -4.4% | [4] 12.8% | [5] -1.5% | [6] -41.6%

CSc1ccc(NC(=O)N(Cc2ccccc2)c2ccccc2)cc1
inactive: [1] 3.75% | [2] 16.9% | [3] 11.9% | [4] -6.4% | [5] 19.2% | [6] 13.8%

CC(=O)Nc1ccc(NS(=O)(=O)c2ccc3nc(C)n(NS(=O)(=O)c4ccc(NC(C)=O)cc4)c(=O)c3c2)cc1
inactive: [1] 29.1% | [2] 38% | [3] 29.1% | [4] 15.4% | [5] 39.2% | [6] 15.3%

Brc1cccc(Br)n1
inactive: [1] -6.45% | [2] -6.15% | [3] -7.55% | [4] 7.4% | [5] 2.1% | [6] 4.05%

O=C(O)c1nc2nc(Cl)c(Cl)nc2[nH]1
inactive: [1] -22.7% | [2] -30.4% | [3] -19.7% | [4] 21.9% | [5] -37.8% | [6] 9.4%

Cc1cc2nc(CC(C(F)(F)F)C(F)(F)F)oc2cc1C
inactive: [1] -21% | [2] -13.4% | [3] -13.2% | [4] -4.85% | [5] -14.4% | [6] 34.9%

CC(=O)OCC(=O)[C@@]1(O)CC[C@H]2[C@@H]3CC[C@H]4[C@H](Br)C(=O)CC[C@]4(C)[C@H]3C(=O)C[C@@]21C
inactive: [1] -20.1% | [2] -33.1% | [3] -11.3% | [4] -12.8% | [5] -8.1% | [6] -23.9%

Cc1ccc(NC(=NCCCN(C)C)C(c2ccccc2)c2ccccc2)cc1
inactive: [1] -2.7% | [2] -0.25% | [3] -5.4% | [4] 0.4% | [5] 11.4% | [6] 13.4%

O=C(Oc1cccc2ccccc12)c1cccnc1
inactive: [1] -1.45% | [2] -2% | [3] 6.4% | [4] -38% | [5] 19.7% | [6] 31.3%

Cc1ccc(F)c(N)c1
inactive: [1] 26.8% | [2] -17.2% | [3] 24.1% | [4] 5.8% | [5] 5.75% | [6] 27.9%

NC(=O)N/N=C1\CCn2cccc21
inactive: [1] -10.8% | [2] 1% | [3] -3.25% | [4] -2.2% | [5] 1.1% | [6] -5.1%

CCOC(=O)NN(C(=O)OCC)C(C(=O)C1CCCCC1)N(NC(=O)OCC)C(=O)OCC
inactive: [1] 21.4% | [2] -21.6% | [3] 18.9% | [4] 11.2% | [5] -3.55% | [6] -8.4%

O=C1NC(=O)C(Cc2ccco2)N1 (stereo not given)
inactive: [1] 10.8% | [2] 6.7% | [3] -7.85% | [4] -20.6% | [5] -35.5% | [6] -5.2%

COc1c(C)c(=O)n2c3ccccc3n(C)c2c1C#N
inactive: [1] 19.5% | [2] 10.3% | [3] -18.4% | [4] 8.55% | [5] 0.85% | [6] 14.8%

CC1(CO)OC(n2cnc3c(N)ncnc32)C(O)C1O (stereo not given)
inactive: [1] -25.8% | [2] -30.8% | [3] -52.6% | [4] -8.25% | [5] -14.7% | [6] -29.2%

O=C(NCCNc1ccccc1)C12CC3CC(CC(C3)C1)C2
inactive: [1] -4.2% | [2] 1.35% | [3] -3.9% | [4] -2.4% | [5] 19.1% | [6] 9.5%

O=C(O)CS/C(=N\S(=O)(=O)c1ccccc1)Nc1cccc(Cl)c1
inactive: [1] -2.85% | [2] -24.9% | [3] 19.1% | [4] 12% | [5] 5.45% | [6] -7.85%

O=S(=O)(c1ccccc1)N1CCC1c1ccccc1 (stereo not given)
inactive: [1] -11.3% | [2] -3.9% | [3] -8.8% | [4] 21.9% | [5] 9.3% | [6] 0.8%

CCCOC(=O)/C(C)=C\c1ccccc1
inactive: [1] 21% | [2] 15.9% | [3] 17.6% | [4] 15.3% | [5] -0.6% | [6] 16.9%

Nc1nnc(-c2ccccc2)o1
inactive: [1] 9.85% | [2] -4.8% | [3] 4.05% | [4] -19.9% | [5] 4.8% | [6] 3.35%

Clc1ccc2nc(/C=C/c3ccccc3)ccc2c1
inactive: [1] -10.7% | [2] -4.2% | [3] -9.4% | [4] 3.35% | [5] 6.9% | [6] -15.7%
